# Measured values as given in the supplement of paper PMC7724964.
# B1: unnamed (peptide)
# chain: FDFWQAREYHMLNMMA
# B2: unnamed (peptide)
# chain: DVTWWSERAQATLVMM
# B3: unnamed (peptide)
# chain: QEFMSISYPPGMPQDP
# B4: unnamed (peptide)
# chain: QFLPTTWQDYLLYMDQ
# B5: unnamed (peptide)
# chain: PKTGEPWHPWIPHWLA
# B6: unnamed (peptide)
# chain: WDAFVNDFMHEWSTFK
# B7: unnamed (peptide)
# chain: LSSLETYKNHGLMFMF
# B8: unnamed (peptide)
# chain: PPPGYSKWTWSVQERV
# B9: unnamed (peptide)
# chain: YQQDLVDFLWNDLYAF
# B10: unnamed (peptide)
# chain: YQMQQWQFSPEIWLNM
# B11: unnamed (peptide)
# chain: HDVWASSWNWDDFRLN
# B12: unnamed (peptide)
# chain: SDGDLIWWDWAYNAEQ
# B13: unnamed (peptide)
# chain: VSYPLVDLSDWHMWTN
# B14: unnamed (peptide)
# chain: TIPPGYFKWVGEVRDE
# B15: unnamed (peptide)
# chain: GWWQSREYYMQDLMAS
# B16: unnamed (peptide)
# chain: RDEAHMEWHFPSIWLT
# B17: unnamed (peptide)
# chain: SQPEQMQWHTYDPYDL
# B18: unnamed (peptide)
# chain: QTWQERQAMMMHMMQW
# B19: unnamed (peptide)
# chain: LNWWTYEELQDLEQFT
# B20: unnamed (peptide)
# chain: VDGWWIARSEHLMQMA
# B21: unnamed (peptide)
# chain: GPLAWFLEDPYSSRVG
# B22: unnamed (peptide)
# chain: QQWDPSWYYPQELVKM
# B23: unnamed (peptide)
# chain: GWEPQWFPSEHLADGN
# B24: unnamed (peptide)
# chain: LHSNLEEWLLEDLMMW
# B25: unnamed (peptide)
# chain: IDYESIFYEGMHWHTL
# B26: unnamed (peptide)
# chain: NSMSYMDIVWHSFDTI
# B27: unnamed (peptide)
# chain: VTVPPWLMEMIMELMQ
# B28: unnamed (peptide)
# chain: NWLFLDPDYYNVHWPS
# B29: unnamed (peptide)
# chain: MDSWHYDMIPGEWLRV
# B30: unnamed (peptide)
# chain: WIENWSVSPWDLTNPF
# B31: unnamed (peptide)
# chain: SWDHWDEKMTSMVVFM
# B32: unnamed (peptide)
# chain: VNAHDMLEHWLYQDMI
# Biological target: T1, BTN1A1 285-479 SPRY (domain begin residue: 285, domain end residue: 479), Q13410
# T1 chain: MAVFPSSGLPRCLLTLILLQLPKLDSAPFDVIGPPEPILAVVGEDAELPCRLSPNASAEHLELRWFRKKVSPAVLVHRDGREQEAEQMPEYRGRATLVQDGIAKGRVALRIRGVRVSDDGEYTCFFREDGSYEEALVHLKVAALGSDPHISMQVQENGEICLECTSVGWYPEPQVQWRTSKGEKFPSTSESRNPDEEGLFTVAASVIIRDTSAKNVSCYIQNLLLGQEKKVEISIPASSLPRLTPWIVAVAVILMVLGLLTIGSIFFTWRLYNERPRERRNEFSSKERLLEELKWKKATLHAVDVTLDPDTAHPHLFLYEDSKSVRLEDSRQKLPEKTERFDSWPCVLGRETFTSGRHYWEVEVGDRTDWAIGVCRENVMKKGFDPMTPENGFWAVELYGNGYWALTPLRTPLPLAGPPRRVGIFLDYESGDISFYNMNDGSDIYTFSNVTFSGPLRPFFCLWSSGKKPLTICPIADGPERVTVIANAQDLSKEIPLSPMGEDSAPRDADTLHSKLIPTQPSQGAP
# Assay: phage ELISA signal ratio (GST-PRM binding over GST background); higher = stronger binding of peptide-phage to the PRM
# Experimental: (§1)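 Phage-displayed random hexadecapeptides (Cys-free, flanked by invariant Gly linkers, fused to the M13 P8 major coat protein) were selected over 5 rounds against GST-fused human PRM domains. Individual clones from rounds 4-5 were tested by phage ELISA, and positive clones binding the target but not GST were sequenced. Values are the ELISA signal ratio of target over background (GST); the background signal is given separately.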
row,Binder,phage ELISA signal ratio
1,B1,10.3
2,B2,12.4
3,B5,8.34
4,B7,22.5
5,B15,5.49
6,B18,15.7
7,B20,11.9
8,B31,9.92

# Biological target: T2, CD2BP2 256-341 GYF (domain begin residue: 256, domain end residue: 341), O95400
# T2 chain: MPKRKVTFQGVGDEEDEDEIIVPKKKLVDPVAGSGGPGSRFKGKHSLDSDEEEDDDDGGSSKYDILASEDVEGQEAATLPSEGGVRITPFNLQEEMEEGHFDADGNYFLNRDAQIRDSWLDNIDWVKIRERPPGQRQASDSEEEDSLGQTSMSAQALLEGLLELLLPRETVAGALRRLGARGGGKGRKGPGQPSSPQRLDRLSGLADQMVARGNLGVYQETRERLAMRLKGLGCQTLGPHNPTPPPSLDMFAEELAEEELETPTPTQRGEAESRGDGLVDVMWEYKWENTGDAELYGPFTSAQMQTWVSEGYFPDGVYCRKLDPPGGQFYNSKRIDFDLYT
# Assay: as above
# Experimental: as §1
row,Binder,phage ELISA signal ratio
1,B3,14.4
2,B8,14.2
3,B14,16.3

# Biological target: CBX5 109-173 Chromo_shadow (domain begin residue: 109, domain end residue: 173), P45973
# Assay: as above
# Experimental: as §1
# CBX5 109-173 Chromo_shadow (domain begin residue: 109, domain end residue: 173), P45973, sequence (P45973 whole entry): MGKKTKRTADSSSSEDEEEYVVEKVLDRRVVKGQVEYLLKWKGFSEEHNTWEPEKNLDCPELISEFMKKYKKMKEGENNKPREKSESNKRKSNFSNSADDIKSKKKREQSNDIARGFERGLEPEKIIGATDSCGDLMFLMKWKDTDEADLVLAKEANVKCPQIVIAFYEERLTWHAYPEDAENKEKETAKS
row,Binder,phage ELISA signal ratio
1,B4,3.39

# Biological target: T3, CAPN2 513-700 EF-hand_8 (domain begin residue: 513, domain end residue: 700), P17655
# T3 chain: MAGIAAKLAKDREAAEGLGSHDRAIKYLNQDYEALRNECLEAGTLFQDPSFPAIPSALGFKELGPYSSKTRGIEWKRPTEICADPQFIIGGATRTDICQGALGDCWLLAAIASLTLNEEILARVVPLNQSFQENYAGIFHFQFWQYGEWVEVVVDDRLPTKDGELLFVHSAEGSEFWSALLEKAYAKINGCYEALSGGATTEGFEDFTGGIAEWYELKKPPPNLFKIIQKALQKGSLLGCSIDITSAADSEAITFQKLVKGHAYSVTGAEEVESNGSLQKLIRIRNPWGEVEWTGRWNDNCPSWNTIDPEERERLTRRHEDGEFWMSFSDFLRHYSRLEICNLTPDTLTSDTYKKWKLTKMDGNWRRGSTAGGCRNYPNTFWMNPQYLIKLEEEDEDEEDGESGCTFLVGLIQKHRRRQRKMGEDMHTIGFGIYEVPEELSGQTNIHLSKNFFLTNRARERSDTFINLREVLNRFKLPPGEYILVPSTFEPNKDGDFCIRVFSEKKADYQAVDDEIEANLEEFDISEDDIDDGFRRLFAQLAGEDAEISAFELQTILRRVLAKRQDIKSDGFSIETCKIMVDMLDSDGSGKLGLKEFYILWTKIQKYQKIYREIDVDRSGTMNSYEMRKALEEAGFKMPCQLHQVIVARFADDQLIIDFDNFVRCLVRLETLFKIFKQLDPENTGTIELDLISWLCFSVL
# Assay: as above
# Experimental: as §1
row,Binder,phage ELISA signal ratio
1,B6,26.5
2,B27,5.99

# Biological target: T4, CAPNS1 1-268 EF-hand_8+EF-hand_5 (domain begin residue: 1, domain end residue: 268), P04632
# T4 chain: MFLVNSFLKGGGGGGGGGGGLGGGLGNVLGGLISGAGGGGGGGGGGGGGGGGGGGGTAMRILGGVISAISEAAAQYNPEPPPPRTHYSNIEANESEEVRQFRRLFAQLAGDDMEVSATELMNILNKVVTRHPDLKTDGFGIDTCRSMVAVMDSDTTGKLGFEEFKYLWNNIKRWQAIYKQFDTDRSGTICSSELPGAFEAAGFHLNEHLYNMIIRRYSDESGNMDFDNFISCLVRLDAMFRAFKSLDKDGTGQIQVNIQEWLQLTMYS
# Assay: as above
# Experimental: as §1
row,Binder,phage ELISA signal ratio
1,B9,22.7
2,B24,18.9
3,B32,28.3

# Biological target: CBX3 109-173 Chromo_shadow (domain begin residue: 109, domain end residue: 173), Q13185
# Assay: as above
# Experimental: as §1
# CBX3 109-173 Chromo_shadow (domain begin residue: 109, domain end residue: 173), Q13185, sequence (Q13185 whole entry): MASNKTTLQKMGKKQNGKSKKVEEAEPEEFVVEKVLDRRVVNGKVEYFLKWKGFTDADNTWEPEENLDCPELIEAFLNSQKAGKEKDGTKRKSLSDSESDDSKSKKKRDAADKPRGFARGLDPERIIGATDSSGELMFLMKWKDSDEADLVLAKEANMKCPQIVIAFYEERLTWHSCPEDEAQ
row,Binder,phage ELISA signal ratio
1,B10,7.79
2,B11,12.7
3,B16,16.2
4,B28,3.29
5,B30,4.99

# Biological target: T5, CLTC 1-363 Clathrin_propel+Clathrin-link (domain begin residue: 1, domain end residue: 363), Q00610
# T5 chain: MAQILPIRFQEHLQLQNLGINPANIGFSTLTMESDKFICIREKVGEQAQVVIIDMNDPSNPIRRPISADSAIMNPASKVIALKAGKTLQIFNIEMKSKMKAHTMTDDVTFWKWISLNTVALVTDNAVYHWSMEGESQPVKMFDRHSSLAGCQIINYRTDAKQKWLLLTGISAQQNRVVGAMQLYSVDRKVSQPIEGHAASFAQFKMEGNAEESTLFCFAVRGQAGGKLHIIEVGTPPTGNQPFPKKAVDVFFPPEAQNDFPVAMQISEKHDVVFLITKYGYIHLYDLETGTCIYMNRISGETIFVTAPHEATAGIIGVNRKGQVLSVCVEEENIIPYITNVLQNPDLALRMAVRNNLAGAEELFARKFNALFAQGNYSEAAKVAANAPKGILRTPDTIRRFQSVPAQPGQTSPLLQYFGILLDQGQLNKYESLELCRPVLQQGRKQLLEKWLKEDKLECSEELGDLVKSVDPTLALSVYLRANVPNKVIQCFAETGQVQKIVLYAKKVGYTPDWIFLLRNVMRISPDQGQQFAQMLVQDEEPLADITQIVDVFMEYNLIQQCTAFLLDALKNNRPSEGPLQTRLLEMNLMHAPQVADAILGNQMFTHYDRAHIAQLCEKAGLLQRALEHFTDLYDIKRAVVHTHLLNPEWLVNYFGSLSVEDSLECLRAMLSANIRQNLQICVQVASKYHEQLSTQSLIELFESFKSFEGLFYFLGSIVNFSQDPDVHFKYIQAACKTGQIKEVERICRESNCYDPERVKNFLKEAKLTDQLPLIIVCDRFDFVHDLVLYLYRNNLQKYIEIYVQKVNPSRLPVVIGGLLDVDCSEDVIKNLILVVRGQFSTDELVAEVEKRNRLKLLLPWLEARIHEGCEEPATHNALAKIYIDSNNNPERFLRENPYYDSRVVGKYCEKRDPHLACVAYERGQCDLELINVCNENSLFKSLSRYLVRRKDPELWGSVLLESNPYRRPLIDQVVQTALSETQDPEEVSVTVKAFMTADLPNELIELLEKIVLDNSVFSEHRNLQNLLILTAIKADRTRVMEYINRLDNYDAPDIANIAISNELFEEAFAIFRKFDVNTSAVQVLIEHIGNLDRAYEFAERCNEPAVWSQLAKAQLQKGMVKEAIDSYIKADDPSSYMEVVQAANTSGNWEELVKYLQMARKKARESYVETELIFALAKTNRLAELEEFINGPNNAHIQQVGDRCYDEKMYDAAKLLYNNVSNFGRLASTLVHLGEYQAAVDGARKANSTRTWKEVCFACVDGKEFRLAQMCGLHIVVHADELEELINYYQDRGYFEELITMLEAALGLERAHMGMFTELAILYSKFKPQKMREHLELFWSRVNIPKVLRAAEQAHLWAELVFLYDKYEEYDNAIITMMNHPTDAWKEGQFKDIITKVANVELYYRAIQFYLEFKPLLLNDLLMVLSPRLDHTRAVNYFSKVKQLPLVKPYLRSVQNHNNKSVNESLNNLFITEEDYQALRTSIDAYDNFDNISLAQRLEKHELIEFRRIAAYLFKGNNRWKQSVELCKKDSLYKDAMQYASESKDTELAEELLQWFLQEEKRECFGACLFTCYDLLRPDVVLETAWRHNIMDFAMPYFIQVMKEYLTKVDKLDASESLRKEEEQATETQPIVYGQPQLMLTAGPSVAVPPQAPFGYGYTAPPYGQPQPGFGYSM
# Assay: as above
# Experimental: as §1
row,Binder,phage ELISA signal ratio
1,B12,15.9
2,B13,20.8

# Biological target: CKS1B 1-79 CKS (domain begin residue: 1, domain end residue: 79), P61024
# Assay: as above
# Experimental: as §1
# CKS1B 1-79 CKS (domain begin residue: 1, domain end residue: 79), P61024, sequence (P61024 whole entry): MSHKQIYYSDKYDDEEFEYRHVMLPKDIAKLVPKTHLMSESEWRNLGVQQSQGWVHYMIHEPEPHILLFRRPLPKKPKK
row,Binder,phage ELISA signal ratio
1,B17,30.4
2,B19,22.8
3,B21,11.1
4,B22,20.5
5,B23,7.45
6,B25,22.1
7,B26,19.2
8,B29,34.3
